Assay results taken from the supplement of paper PMC3334620.
Whole data set: some 33,000 sequences, median “E-score (-0.5 to 0.5)” near -0.0059, cut for the highest 2% near 0.26. Only a selection was taken, and the highest values are over-represented in it overall.

Target: T1, Cin5 (UniProt P40917)
T1 sequence: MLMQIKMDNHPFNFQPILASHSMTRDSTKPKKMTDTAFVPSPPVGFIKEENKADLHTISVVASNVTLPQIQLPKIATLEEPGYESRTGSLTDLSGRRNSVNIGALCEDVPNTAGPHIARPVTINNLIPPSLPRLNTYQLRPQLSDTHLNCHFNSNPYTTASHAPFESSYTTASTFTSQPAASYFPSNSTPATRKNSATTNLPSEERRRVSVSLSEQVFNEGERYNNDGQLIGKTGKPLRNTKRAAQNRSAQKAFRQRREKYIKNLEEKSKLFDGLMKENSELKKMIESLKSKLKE
Assay: PBM E-score (8-mer binding enrichment) (E-score (-0.5 to 0.5)); higher = stronger / more preferred TF binding
Conditions: protein concentration: 100 nM; construct: GST-full length
Description: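 Universal 'all 10-mer' protein binding microarrays (Agilent AMADID 015681) probed with GST-tagged S. cerevisiae TFs (full-length or DBD) made by in vitro transcription/translation (PURExpress), about 100-200 nM. Bound TF was detected with fluorescent anti-GST. Each ungapped 8-mer (which stands for itself and its reverse complement) is scored by the PBM enrichment score (E-score), a modified Wilcoxon-Mann-Whitney statistic from -0.5 to +0.5, computed with the Universal PBM Analysis Suite. Scale: above 0.35 generally sequence-specific binding.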

Sequence | PBM E-score
GTTAGATA | 0.113
AAATGTAA | 0.14
GGTGGGAC | -0.313
CTCTAAAA | -0.125
GGAACAAC | 0.0525
TACGTATA | 0.167
GAATGTGA | 0.00014
GAACTCCA | 0.0209
CATAATTA | 0.308
CAAATGTA | 0.268
CTTTATTA | 0.0651
ACGTCAGT | -0.12
AAGTTGTG | 0.265
CTCCAGGA | -0.221
CATCTCAG | 0.268
GTTACGGA | -0.122
ATGACTAA | 0.235
CAAATATG | 0.117
CCTTGTTA | -0.0571
ATTAATTG | 0.193
GTGCCAAC | -0.0934
ATGTTTTC | 0.121
ATCATATG | 0.169
GCCAAGGA | -0.199
GTTACTAA | 0.168

Sequence | PBM E-score
CCGCTTAA | 0.103
AATAATCC | 0.0532
GCGCACGC | -0.12
AGAGCGCA | -0.168
AGCTCTCC | -0.174
GGTTGCTA | -0.0578
TGAGGCCA | 0.0508
CTCGTAAC | 0.129
CGATCACG | 0.117
GGCAACCA | -0.0499
ATGATAAA | 0.188
CGCATGAA | 0.116
ATTATTTA | 0.319
CTTATTAA | 0.299
AATGTTCT | -0.0398
TACCCATA | 0.0256
ATATCAAA | 0.166
TACATAAA | 0.323
CTAGCCGC | 0.0223
AATGCAAG | 0.00342
GGAAACTA | -0.105
AGCTGATA | 0.0998
ATATTAAC | 0.28
CGTTGCGA | -0.0384
CTTACATA | 0.358

Sequence | PBM E-score
GTCTGAAC | -0.16
CGGACCCC | -0.295
AATAATAC | 0.181
ATTAACAG | 0.0268
GCGATCTA | 0.068
CTGATTAC | 0.378
AAGTAGAG | -0.126
AAGGATAG | 0.0333
GTGTAGGA | -0.0437
GACCGGAA | -0.0318
AAGCAAGC | 0.0852
ACACCTCG | 0.0498
GTACTCTA | -0.0538
ATAGCTAA | 0.0506
ACTAATCC | 0.125
ATAACGTC | 0.0919
GCAATTTA | 0.137
CTTATTCA | 0.142
TAAATATA | 0.261
AACCCGAT | 0.258
ACTATCTC | 0.121
AAGTAACG | -0.0154
CTGTAAGC | 0.0794
CATCGTAA | 0.0929
GACTGAAA | -0.0204

Sequence | PBM E-score
AGGAGAGC | -0.394
CCGCTTAG | -0.0568
TAAATGTA | 0.191
TGTATTAA | 0.202
ATGCTTAA | 0.146
GTGTTGTA | 0.0125
ATTACAGG | 0.244
CGCGCTTA | 0.297
GATAATCA | 0.159
AAGTATAA | 0.216
AAGCCAAT | 0.122
CCGCGCGA | 0.186
CTATTGTA | 0.13
ACGAGCCC | -0.0676
TACTTGCA | 0.141
CAAGCAAG | -0.103
GTGACTTA | 0.0722
ATCTTACG | 0.164
ACTACTAT | 0.26
ACATAACC | 0.235
ATCTGGCC | -0.108
TGGTCGAA | -0.242
ACGTAAGT | 0.25
ATTCTTGG | 0.153
AGGCTAAT | 0.0863

Sequence | PBM E-score
GTTATGTA | 0.276
AATAACAC | 0.247
AGGACCTC | -0.0477
GAACTGGC | -0.125
CCGGGTCG | -0.131
AAGATATC | 0.207
ATGGGACA | 0.0583
AATTAATT | 0.0929
CCGCCACG | -0.222
CACGATAG | 0.139
CATATTGA | 0.0883
CTATAAGA | 0.0762
ACATAAGA | 0.3
ATTGGGTA | 0.0825
CGTAAAGC | -0.147
AACAATTC | 0.111
TATCCCGA | 0.125
GTCTATTA | 0.0891
TAAGATTA | 0.274
AGCGGGCG | -0.0666
CCCCGACG | -0.00202
CTATGATC | -0.0495
CTTATAAA | 0.154
CACCAGCG | -0.0689
AGGAATAG | 0.0234

Sequence | PBM E-score
ATCAATAG | 0.0422
GGCAAAAA | 0.202
CCGTAAGA | -0.122
GAGCAGAA | -0.0414
GTAGGGAA | 0.00147
CAGTATGC | 0.0107
GTATATTA | 0.219
CTGATTAA | 0.108
CCCACACG | 0.0465
ATCAATTC | 0.044
AATGTAAT | 0.301
CCCTAATC | 0.0683
ATCCTCCC | -0.103
ACATCAGC | 0.0733
ATGAATGA | 0.143
ATGCTTTC | 0.155
CCGCTTAC | 0.334
AAAATCCT | -0.223
AATGGCTA | 0.274
AATGCAAA | 0.275
ATTAACTA | 0.272
GATCCCCC | -0.426
CGTGGTCA | -0.0679
ATATCGAT | 0.265
AAATATTG | 0.222

Sequence | PBM E-score
ATAAAGTC | 0.113
CCCTAGAC | -0.112
GCTTGAAA | 0.0153
AAAGGCGG | -0.104
CAATATAC | 0.181
TCAGGCAA | -0.0467
CAGCGCAA | 0.0372
AACAATAT | 0.345
ACTTGTAC | 0.00779
AATACATA | 0.278
ATCATTTC | 0.264
GGGTTGAA | -0.0789
CGGTTCTC | -0.217
AACATGTG | 0.257
CAGACTAG | -0.237
AATATGAC | 0.163
TCCACTAA | 0.0246
GGTTACGA | 0.0792
GTGATCGA | 0.273
ATACTTCG | 0.129
GGACCTGA | -0.107
AATAATAA | 0.305
